Results from ChEMBL document CHEMBL3433997, “St. Jude Leishmania screening dataset” (2016).

Target: Glucose transporter (Leishmania mexicana) (UniProt O61059)
Assay: ST_JUDE_LEISH: Cytotoxicity at 2uM final concentration against transgenic Leishmania Mexicana promastigotes LmGT2 that are glucose transport deficient and complemented with the L. Mexicana glucose transporter 2. Activity is measured by DNA content using SYBR green in vitro
Format: functional

Row | SMILES | inhibition [%]
1 | OC(c1ccccc1)C1CN(Cc2ccccc2)CCC1(O)c1ccccc1 (stereo not given) | 7
2 | CC(Cc1ccc(Cl)cc1)Nc1nc(NC2CCCC2)nc(N2CCC(C#N)(c3ccccc3)CC2)n1 (stereo not given) | -0.98
3 | O=C(C=Cc1cccs1)N(CCCn1ccnc1)c1nc2ccc(F)cc2s1 | 2.51
4 | CCCNCc1ccc(-c2ccc(CN(CCOC)C(=O)CCC(=O)c3ccc(OC)c(F)c3)cc2)nc1 | 1.5
5 | CCc1cc2c(N)nc(N)nc2nc1-c1ccccc1 | 0.81
6 | CN(c1ccc2c(c1)nc(NCc1ccc(F)cc1)n2C)c1ccnc(Nc2ccc(CS(C)(=O)=O)cc2)n1 | -1.02
7 | CCn1c(-c2nonc2N)nc2c(C#CC(C)(C)O)ncc(OCCNCCc3ccc(OC)cc3)c21 | 2.23
8 | CCCc1cc(N2CCC(c3ccccc3)(N3CCCCC3)CC2)nc(Nc2ccc(OC)cc2)n1 | 6.08
9 | O=C(Nc1cccc(-c2ccc(-c3nc4cc(C(F)(F)F)ccc4[nH]3)cc2)c1)Nc1ccc(F)c(F)c1F | 0.37
10 | CN1CCN(c2ccnc3ccc(NC(=O)Nc4ccc(Br)cc4)cc23)CC1 | 0.32
11 | COc1cccc(OC2CCN(C(=O)c3cc(C(C)(C)C)nn3Cc3ccccc3)CC2)c1 | 1.38
12 | Brc1ccc(Nc2nc(NCC3CCCO3)c3ccccc3n2)cc1 (stereo not given) | 8.12
13 | COc1cccc2c(NN=Cc3ccc(Cl)cc3)ccnc12 | 2.21
14 | O=C(Nc1cccc(C(F)(F)F)c1)c1cc([N+](=O)[O-])cc2cn[nH]c12 | 1.24
15 | O=C(c1ccc(Cl)c(Cl)c1)N1CCc2c([nH]c3ccccc23)C1CN1CCCC1 (stereo not given) | 3.77
16 | Cc1cc(-c2nc3cncc(-c4cccc(CN5CCCC5Cc5cccnc5)c4)c3n2C)nn1C (stereo not given) | -0.34
17 | Nc1ncc(OC2CCCCC2)c(N)n1 | -1.09
18 | OC(c1cc(C(F)(F)F)nc2c(F)cccc12)C1CCCCN1 (stereo not given) | 1.48
19 | COc1ccc2nccc(N3CCN(CCNCc4ccc5c(n4)NC(=O)CS5)CC3)c2n1 | 0.07
20 | Cc1nc(-c2cccc(C(=O)NC3CCC(CCN4CCc5ccc(-c6cccnc6)cc5CC4)CC3)c2)no1 (stereo not given) | 4.24

Row | SMILES | inhibition [%]
21 | CN(C(=O)Cc1ccc(Cl)c(Cl)c1)C1CCN(CCCCCNC(=O)/C=C/c2ccc(Cl)c(Cl)c2)CC1 | 3.27
22 | CCCCCC(=O)NCC(NCCCNc1cc(=O)c2ccccc2[nH]1)c1cc(Br)cc(Br)c1 (stereo not given) | 5.39
23 | COc1ccc(-c2ccc(Nc3cccc(S(=O)(=O)CCN4CCC(CCN(C)C)CC4)c3)nc2)cn1 | 1.63
24 | CCCCCCCN1CC[C@@H](CCCc2ccnc3ccc(OCCN4CCNCC4)cc23)[C@@H](CC)C1 | 0.64
25 | O=C(Nc1ccc(C(F)(F)F)cc1)c1ccc(NCCCN2CCCCCC2)c([N+](=O)[O-])c1 | 6.28
26 | CCn1c(CN2CCC(C)CC2)nc2cc(NC(=O)c3cccs3)ccc21 | 12.5
27 | COCCNCc1ccc(-c2ccc3c(Nc4ccc(Cl)cc4F)ccnc3c2)o1 | 4.33
28 | Nc1c2c(nc3ccc(NC(=O)c4ccc([N+](=O)[O-])cc4)cc13)CCCC2 | -1.11
29 | CN1CCN(c2ccnc3ccc(NC(=O)Nc4cccc5ccccc45)cc23)CC1 | 1.87
30 | Cc1ccc(S(=O)(=O)Nc2ccc(Nc3nccc(Nc4cccc5[nH]ncc45)n3)cc2)cc1 | 0.3
31 | Cc1cc(N2CCN(CC3CCCCC3)CC2)nc(Nc2ccc(Br)cc2)n1 | 0.54
32 | CCCNC(=O)c1cncc(-c2cccc(CNC3Cc4ccccc4C3)c2)c1 | -1.3
33 | COc1cc2nc(NCCc3ccccc3)nc(NCCCc3ccccc3)c2cc1OC | 2.36
34 | CCN(CC)S(=O)(=O)c1ccc(C=CC(=O)Nc2cc(Cl)ccc2N2CCOCC2)cc1 | 5.02
35 | CCCCOc1c(CNCCCCCCNCc2ccc3ccccc3c2OCCCC)ccc2ccccc12 | 85.2
36 | CS(=O)(=O)Nc1ccc2c(C3CCN(CCC4CCN(C(=O)/C=C/c5ccc(Cl)c(Cl)c5)CC4)CC3)c[nH]c2c1 | 4.12
37 | CCN(CC)CCN(Cc1ccc(-c2ccc(C(F)(F)F)cc2)cc1)C(=O)Cn1c(SCc2ccc(F)cc2)nc(=O)c2ccccc21 | 1.8
38 | COc1ccc2[nH]c(C)cc(=NN=Cc3ccc(F)cc3)c2c1 | 1.88
39 | Cc1cnc(NCCc2ccc(F)cc2)nc1N[C@@H](CC(C)C)C(=O)Nc1ccccc1 | 4.26
40 | O=C(N[C@H]1CCN(CCc2ccc(O[C@H]3CCNC3)c(Br)c2)C1)c1ccc(Cl)c(Cl)c1 | 1.43
